# Bioassay records (PubChem)
# Shown are actives, neighbours in structure and some others; about 2.2% of the full set was active somewhere.
# CF NFkB inh: inhibitors of PAF-induced NF-kB signaling, primary screen, cell-based, GFP fluorescence, uHTS | KKLEB NF-kB-GFP reporter, GFP fluorescence overnight | inhibition, % at 5 µM | 360,000 tested, 0.86% active | AID 588850, 2011;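 active means at least 50% inhibition at 5 µM, scaled per plate between neutral and stimulator controls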;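 further: PAF is a Pseudomonas aeruginosa culture filtrate used as stimulus; plate controls were PAF-stimulated DMSO wells for no effect and unstimulated DMSO wells for full effect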
# hiPSC survival: enhancers of single-cell hiPSC survival, primary screen, ATPlite luminescence; 100% = ROCK inhibitor wells, 0% = DMSO; survival enhancement, % at 20 µM; 360,000 tested, 0.044% active; AID 602274, 2012; in the data active means survival enhancement above about 18%;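 further: cells exposed to compounds for 16 hours before the ATP read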
# KKLEB cytotox: cytotoxicity in KKLEB CF airway cells, primary screen, cytotoxicity control for CF NF-kB inhibitor project, cell-based, uHTS, fluorescence assay plates; KKLEB CF airway cells viability, ATPlite luminescence, overnight; active compounds read low; cells stimulated with P. aeruginosa culture filtrate; activity change (cytotoxicity), % at 5 µM; 360,000 tested, 0.36% active; AID 602141, 2011;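 active means corrected activity change at or below -50% at 5 µM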
# C8 TRAIL sens: viability loss with TRAIL in NB7+C8 cells, primary screen, TRAIL sensitizer project, cell-based, ATPlite luminescence. 360,000 tested, 1% active. inhibition (viability loss, TRAIL sensitization), % at 10 µM. AID 624354, 2012;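 active means compounds causing at least 50% loss of cell viability in the single-dose screen, relative to plate controls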
# PPC-1+TRAIL kill: compounds killing PPC-1 cancer cells with TRAIL present, primary screen, TRAIL potentiator project, ATPLite luminescence, uHTS; PPC-1 cells + TRAIL, ATPLite viability luminescence; cell killing (% activity), % at 4 µM or 5 µM; 220,000 tested, 0.41% active; AID 1443, 2008;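 active means cell killing above 50% in the first pass at 4 µM, then a duplicate retest at 5 µM averaging 50% or more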;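 further: plate controls were cells with TRAIL plus DMSO for no effect and medium-only wells lacking cells for full effect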
# HIF-2a inh: HIF-2a reporter inhibitors, primary screen, luminescence, 786-0 RCC cells; 786-0 RCC cells HIF-2a reporter, luciferase luminescence, overnight; inhibition, % at 18.8 µM; 360,000 tested, 0.72% active; AID 624352, 2012;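 active means inhibition of the luminescence signal of 40% or more relative to plate controls, in a single-dose primary screen at 18.75 µM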
# * marks the source's active call; other numbers are inactive results; x = no result shown.
SMILES,CF NFkB inh,hiPSC survival,KKLEB cytotox,C8 TRAIL sens,PPC-1+TRAIL kill,HIF-2a inh
COc1ccc2c(c1)/C(=C/c1cnc[nH]1)C(=O)N2,54*,-3,-21,16,x,-102
c1ccc(-c2[nH]c(-c3ccccc3)[n+](CC3CO3)c2-c2ccccc2)cc1 (stereo not given),38,-2,-13,20,18,36
Cc1cc(N(CCCl)CCCl)ccc1C=Cc1ccncn1,10,6,-18,-5,x,-17
Cc1ccc(-c2cc(-c3ccc(C)cc3)[n+](-c3ccc(C(=O)[O-])cc3)c(-c3ccc(C)cc3)c2)cc1,-5,2,7,6,x,-29
CNC(=O)Oc1ccc(-c2cn3cc(Cl)ccc3n2)cc1,3,-3,-16,84*,55*,-131
C=C(C)[C@@]12OC3(c4ccccc4)O[C@@H]1C1[C@@H]4O[C@]4(CO)[C@@H](O)[C@]4(O)C(=O)C(C)=C[C@H]4[C@@]1(O3)[C@H](C)[C@H]2OC(=O)/C=C/C=C/c1ccccc1 (stereo not given in full),54*,42*,-53*,20,x,-7
O=C1NCN(c2ccccc2)C12CCN(C(c1nnnn1-c1ccc3c(c1)OCCO3)C1CC1)CC2 (stereo not given),-5,7,-13,-7,x,32
COc1cccc(C(c2nnnn2Cc2ccccc2)N2CCC(n3c(=O)[nH]c4ccccc43)CC2)c1OC (stereo not given),87*,1,-75*,27,x,-7
O=c1[nH]c2ccccc2n1C1CCN(C(c2nnnn2-c2ccc3c(c2)OCCO3)C2CC2)CC1 (stereo not given),84*,2,-87*,31,x,7
COc1ccc(-n2nnnc2C(C2CC2)N2CCC(n3c(=O)[nH]c4ccccc43)CC2)cc1 (stereo not given),-3,-1,-16,13,x,9
CC1(C)CC[C@]2(C)CC[C@]3(C)C4C[C@@H]5OO[C@@]6(O5)C(CCCC6(C)C)[C@]4(C)CC[C@@]3(C)C2C1 (stereo not given in full),56*,2,-2,-20,x,7
CN1C(=O)/C(=C\c2ccc(Br)s2)C(=O)NC1=S,-22,0,-2,-6,x,13
CC(C)CCC1(CCO)C(=O)NC(=S)NC1=O,-4,-2,-13,-22,x,-1
O=C1C=C(N2CC2)c2ccccc2C1=O,60*,-1,1,33,x,18
CC(C)(O)/C=C/C(=O)[C@](C)(O)C1[C@H](O)C[C@@]2(C)C3CC=C4C(C[C@H](O)[C@@H](O)C4(C)C)[C@]3(C)C(=O)C[C@]12C (stereo not given in full),71*,-4,-75*,41,x,30
C[C@]12CCC3C(CCC4=CC(O)CC[C@@]43/C=N/O)C1(O)CCC2C1=CC(=O)OC1 (stereo not given in full),81*,0,-62*,52*,x,31
Cn1c(NN=O)nc2ccccc21,-7,-3,9,57*,39,-129
COC(=O)C1=C(c2ccc3ccccc3c2)C[C@@H]2CC[C@H]1N2C,7,-3,8,-2,x,-6
CCOC(=O)[C@]12Cc3cc(C)ccc3[C@H]1N(C)C(=O)c1ccccc12,x,-1,x,-6,x,19
CN(C)C(=O)Oc1ccc(OCc2nc3ccccc3[nH]2)cc1,-10,-3,9,68*,46,10
COc1ccc2c(c1OC)C(=O)OC2C1c2cc3c(cc2CCN1C)OCO3 (stereo not given),1,0,0,-13,x,15
CN1CCc2cc(O)cc3c2[C@H]1Cc1ccc(O)c(O)c1-3,-51,-2,-77*,28,x,20
COc1cc(C(CN)CC(=O)O)ccc1O (stereo not given),0,0,17,2,11,15
O=c1[nH]c(=O)n(Cc2ccc(F)cc2)c(O)c1/C=N/Nc1ccccc1,-2,0,-5,7,10,16
CN1C2CCC1/C(=C/c1ccccn1)C(=O)/C2=C\c1ccccn1,99*,34*,-91*,86*,41,88*
SMILES,CF NFkB inh,hiPSC survival,KKLEB cytotox,C8 TRAIL sens,PPC-1+TRAIL kill,HIF-2a inh
CC(C)C(NC(=O)C(C(C)C)N(C)C)C(=O)N(C)C(C(=O)N1CCCC1C(=O)N1CCCC1C(=O)NCc1ccccc1)C(C)C (stereo not given),64*,-2,-42,-18,x,31
NS(=O)(=O)c1ccc(-c2ccc(C=C3C(=O)NC(=O)NC3=O)o2)cc1,-41,-1,5,-9,x,-11
O=C1NC(=S)N(c2ccccc2F)C(=O)/C1=C\c1cccs1,12,1,4,-6,4,84*
CSCCC(c1nnnn1-c1ccc2c(c1)OCCO2)N1CCC(n2c(=O)[nH]c3ccccc32)CC1 (stereo not given),86*,0,-84*,3,x,-2
COc1ccc(-n2nnnc2C(c2ccnc3ccccc23)N2CCC(n3c(=O)[nH]c4ccccc43)CC2)cc1 (stereo not given),13,4,-6,1,x,18
COC12CCC3(CC1C(C)(O)C(C)(C)C)[C@H]1Cc4ccc(OC5OC(C(=O)O)[C@@H](O)C(O)[C@H]5O)c5c4[C@@]3(CCN1CC1CC1)C2O5 (stereo not given in full),2,3,1,0,x,6
COc1ccc(OCC(=O)N2CCCC(N3CCN(c4ccccc4C)CC3)C2)cc1 (stereo not given),21,0,-1,0,x,4
COC1CCC(OC2CC(C3(C)CCC4(CC(O)C(C)C(C(C)/C=C(\C)C(=O)C(C)CC(C)C(=O)O)O4)O3)OC3(OC(C4OC(O)(CO)C(C)CC4C)CC3C)C2C)OC1C (stereo not given),82*,-4,-75*,81*,x,74*
CCC(=O)[C@@H](C)[C@@H](O)[C@H](C)C[C@@H](C)C1OC(=O)C[C@@]2(O)CC=C(C)C(O2)C(C)=CCCC[C@H](O[C@H]2C[C@@H](OC(N)=O)[C@H](O)[C@@H](C)O2)C=C[C@H](C)C[C@H]1C (stereo not given in full),x,-2,x,46,x,-5
Cc1ccc(-c2cc(-c3ccccc3)cc(-c3ccccc3)[n+]2-c2ccccc2)cc1,7,-3,-18,91*,x,0
Cc1c2ccncc2c(C)c2c1[nH]c1ccccc12,83*,-3,10,47,26,-9
CC(=O)O[C@@H]1/C=C/[C@](C)(O)C[C@@H](C)C/C=C/[C@H]2[C@@H]3O[C@]3(C)[C@@H](C)[C@H]3[C@H](Cc4ccccc4)NC(=O)[C@@]312,55*,-1,-53*,23,x,-43
CC1OC(OC2C(O)CC(OC3C(O)CC(OC4CCC5(C)C(CCC6C5CCC5(C)C(C7=CC(=O)OC7)C(O)CC65O)C4)OC3C)OC2C)CC(O)C1O (stereo not given),70*,-2,-54*,60*,x,72*
COc1cccc(C(c2nnnn2-c2ccc3c(c2)OCCO3)N2CCC(n3c(=O)[nH]c4ccccc43)CC2)c1OC (stereo not given),85*,2,-90*,-21,x,-45
